# Shown are actives, neighbours in structure and some others; about 9.3% of the full set was active somewhere.
# FMDV inh: blocks foot and mouth disease virus; FMDV antiviral cell-based qHTS; Potency, µM (top dose mostly 57.9 µM), for the others: top-dose activity change, negative = inhibition, usual class: inhibitors; 1.2% of 410,000 active; AID 1159524; calls by dose curve; tested in HEK293T cells; further: read-out not given here; potency means the concentration at half of the fitted maximal effect; nearly all actives have a fitted effect of over 45% in size
# Sm TGR inh: S. mansoni TGR enzyme inhibition. 3% of 360,000 active. Q962Y6. purified TGR, DTNB reduction, TNB absorbance 405 nm. Potency, µM (series often up to 114 µM), without a hit: at the highest dose activity change, negative = inhibition, hits mostly inhibitors. AID 485364; further: potency means the concentration at half of the fitted maximal effect; nearly all actives have a fitted effect of over 60% in size
#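 Kinetic colorimetric format: TGR-catalysed, NADPH-driven DTNB reduction monitored via TNB absorbance. Enzyme dispensed at 20 nM; compound exposure 15 min at room temperature before reaction start.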
# VACV Venus inh: vaccinia inhibition (Venus reporter); Vaccinia virus Venus reporter expression, fluorescence; Potency, µM (doses to about 36.5 µM), for inactives: at the highest dose activity change, negative = inhibition, most hits filed as inhibitors; 0.46% of 330,000 active; AID 720580; calls by dose curve; tested in A549 cells; further: potency means the concentration at half of the fitted maximal effect; nearly all actives have a fitted effect of over 30% in size
# HCV inh: HCV inhibition; Huh7.5.1 HCVcc-Cre infection, luciferase reporter, 44 h; Potency, µM (top dose mostly 41.8 µM), for inactives: at the top dose activity change, negative = inhibition, hits mostly inhibitors; 3.4% of 340,000 active; further: potency means the concentration at half of the fitted maximal effect
#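 Luciferase read-out (15 sec integration) after a 15 min room-temperature substrate step quantifies HCVcc-Cre infection. Cells, 1,000 per well, had compound added 4 h post-plating, then virus at ~0.5 moi, and were cultured 44 h.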
# VACV mCherry inh: inhibitors of vaccinia virus infection (mCherry reporter signal); AID 720579; 0.63% of 310,000 active; Vaccinia virus mCherry reporter infection, fluorescence; Potency, µM (top dose mostly 36.5 µM), for the others: top-dose activity change, negative = inhibition, hits mostly inhibitors; calls by dose curve; tested in A549 cells; further: potency means the concentration at half of the fitted maximal effect; nearly all actives have a fitted effect of over 35% in size
# HCMV inh: human cytomegalovirus inhibition. HFF cells, HCMV-luciferase reporter, 72 h; stronger effect = lower value. activity change, negative = inhibition, % at 57.5 µM. 4.5% of 410,000 active; in the data active means activity change below about -60%; inconclusive means no clear call, values can overlap the other calls; inactive means above about -39%
#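 Compounds were evaluated in HFFs infected with an HCMV luciferase reporter virus (MOI 1 PFU/cell). Luciferase in lysates collected 72 h post infection served as the replication measure.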
# * = called active by the depositor; i = inactive; u = inconclusive; x = no result given; [ ] = dose if it differs, or a comment. Unless noted, the call rests on the fitted dose curve; in most records, active means well fitted curve in the direction sought with a large enough effect; inconclusive means small, poorly fitted or top-dose-only effect, or another doubt; inactive means no such curve, though single readings can be large; an effect the other way counts as inactive or inconclusive. On the % scale 0 is the no-effect control and ±100 the full control effect.
SMILES,FMDV inh,Sm TGR inh,VACV Venus inh,HCV inh,VACV mCherry inh,HCMV inh
O=C(CCNC(=O)Cn1ccc2ccccc2c1=O)NCCc1ccc(Cl)cc1,-18%,-7%,-20%,7%,-21%,-16
O=C(N/N=C/C(Cl)=C/c1ccc([N+](=O)[O-])cc1)C(=O)Nc1ccccc1C(=O)O,45%,14µM*,-3%,-10%,-22%,-32
CC(C)C[C@@H](CN1CCC[C@@H]1CN1C(=S)NC[C@@H]1Cc1ccc(O)cc1)N1C[C@H](Cc2ccc(O)cc2)N(CC2CCCCCC2)C1=S,u,x,u,x,u,-100*
CCN(C(=O)C1CCC(CNS(=O)(=O)c2cccc3nsnc23)CC1)c1ccc(C)c(C)c1 (stereo not given),u,13%,-11%,x,-25%,21
COc1ccc(NC(=O)CNc2ccccc2C(C)=O)cc1S(=O)(=O)N1CCOCC1,-21%,x,x,-22%,x,14
CCOC(=O)Cc1csc(NC(=O)/C=C/c2ccco2)n1,2%,11µM*,-2%[7.34 µM],-5%,-6%[7.34 µM],0
CC(C)N1CCC(N2CCN(CC#Cc3ccccc3)CC2CCO)CC1 (stereo not given),1%,u,-6%,-18%,3%,3
O=C(NC(=S)Nc1ccccn1)c1cncc(Br)c1,46%,2%,x,-6%,x,-29
Cc1ccc(S(=O)(=O)Nc2ccc(=O)n(Cc3ccc(Cl)c(Cl)c3)c2)cc1,-13%,40µM*,-12%,-1%,-24%,13
O=c1ccn(-c2cccc(C(F)(F)F)c2)nc1-c1ccn(-c2ccccc2)n1,-9%,0%,-27%,-14%,x,-38
C=CCN1C(=O)C(O)(CC(=O)c2ccco2)c2cc(Br)ccc21 (stereo not given),-17%,-10%,-7%,1%,-24%,-82*
COc1ccc(N2CCN(CCCNC(=O)c3cc4sccc4n3C)CC2)cc1,-25%,-4%,x,13µM*,x,7
CC(Oc1cccc(Cl)c1)C(=O)Nc1nc(-c2ccccn2)cs1 (stereo not given),u,-16%,u,6.3µM*,11µM*,-72*
COc1ccc(CNC(=O)c2cnc3sc(N4CCCCCC4)nn3c2=O)cc1,-7%,-1%,-9%,x,-9%,-38
Cc1ccc(-c2nnc3c(C(F)(F)F)nc4ccccc4n23)cc1,-15%,-3%,-7%,-3%,0%,-24
Cc1cccc(NC(=O)CCS(=O)(=O)c2ccc3c(c2)oc(=O)n3C)c1,-15%,u,-20%,9%,i,-22
Cc1cccc(N2CSC3=C(C#N)C(c4ccc(C)o4)CC(=O)N3C2)c1 (stereo not given),x,11µM*,x,x,x,x
CCCCN(Cc1ccco1)S(=O)(=O)c1ccc(-c2ccc(=O)[nH]n2)s1,-4%,25µM*,u,-2%,u,u
Cn1c(=O)c(C(=O)COC(=O)c2cc(-c3ccco3)nc3ccccc23)c(N)n(CC2CC2)c1=O,x,3.5µM*,x,-17%[8.37 µM],x,x
CCn1c2ccccc2c2cc(NC(=O)CSc3nnc(-c4ccc(OC)c(OC)c4)n3N)ccc21,4%,-25%,x,3%,x,6
CCOc1ncccc1C(=O)N=c1sccn1C,-14%,-6%,-21%,5%,-14%,27
O=C1CC(c2cccs2)CC(O)=C1C=NCCN1CCNCC1 (stereo not given),x,u,-16%,29%,-3%,u
COc1ccc(CNC(=O)CC(C)n2nc(C)cc2C)cc1 (stereo not given),0%,4%,-7%,x,-11%,-1
O=c1[nH]cn[nH]1,-15%,-4%,-6%,0.56µM*,-1%,-7
CN(c1ccccc1)S(=O)(=O)c1cccc(NC(=O)COc2ccccc2)c1,-8%,-1%,x,10µM*,x,-9
Cc1ccc(-n2nc3c(=O)n(C(C)C(=O)NCc4ccc(Cl)cc4)nc(C)c3c2C)cc1 (stereo not given),u,4%,x,22µM*,x,-68*
CC(=O)C(Sc1nn(C)c(=S)s1)C(=O)Nc1ccccc1 (stereo not given),40%,25µM*,x,15%,x,76
N=C1/C(=C\c2coc3ccccc3c2=O)C(=O)N=C2SC(c3ccncc3)=NN12,16µM*,0%,14%,u,-9%,28

# Screens deposited in PubChem BioAssay by National Center for Advancing Translational Sciences (NCATS).
